# Data taken from PubChem BioAssay AID602162 (NMMLSC, 2011).
# Hit rate of the full screen: of about 360,000 compounds, about 690 (0.19%) were called active. This is one part of a sample in which actives are shown more often than they occur. Values without a mark were called inactive.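 How the source made its calls: active means fluorescence ratio to DMSO below 75%, the collection mean minus 3 SD; inconclusive means too few cells collected in the well; inactive means the rest.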
# Biological target: ATP-binding cassette sub-family B member 6 (Homo sapiens) (UniProt Q9NP58)
# Sequence (Q9NP58 whole entry, looked up): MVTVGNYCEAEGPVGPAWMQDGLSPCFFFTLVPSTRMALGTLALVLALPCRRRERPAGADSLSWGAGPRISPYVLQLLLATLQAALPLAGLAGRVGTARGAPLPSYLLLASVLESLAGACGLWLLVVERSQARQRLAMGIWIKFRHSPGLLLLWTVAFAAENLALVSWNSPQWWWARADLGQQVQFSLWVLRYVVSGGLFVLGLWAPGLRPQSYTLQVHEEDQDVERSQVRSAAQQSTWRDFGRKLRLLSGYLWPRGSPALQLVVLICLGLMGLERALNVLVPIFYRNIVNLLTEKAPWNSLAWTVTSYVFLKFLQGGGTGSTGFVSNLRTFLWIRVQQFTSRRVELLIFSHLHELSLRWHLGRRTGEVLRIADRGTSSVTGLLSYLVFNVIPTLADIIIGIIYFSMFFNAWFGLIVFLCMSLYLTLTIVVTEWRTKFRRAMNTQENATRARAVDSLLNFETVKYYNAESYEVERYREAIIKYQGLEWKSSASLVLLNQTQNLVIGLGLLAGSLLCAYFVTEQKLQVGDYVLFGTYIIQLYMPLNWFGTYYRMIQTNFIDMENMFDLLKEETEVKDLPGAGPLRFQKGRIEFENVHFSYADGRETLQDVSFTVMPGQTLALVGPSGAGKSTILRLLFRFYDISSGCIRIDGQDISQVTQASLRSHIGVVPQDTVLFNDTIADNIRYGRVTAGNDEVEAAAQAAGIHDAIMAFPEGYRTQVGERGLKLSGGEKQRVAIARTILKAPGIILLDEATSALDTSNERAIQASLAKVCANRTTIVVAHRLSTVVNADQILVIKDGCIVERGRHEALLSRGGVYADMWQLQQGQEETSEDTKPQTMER
# Test: ABCB6 transporter inhibitors, primary screen, K562-ABCB6 cells, flow cytometry, MLPCN library (AID 602162);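 further: signal is porphyrin accumulated inside mitochondria; 100% equals median channel fluorescence of DMSO control wells; lower ratio means ABCB6 inhibition with less porphyrin fluorescence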
# Details: K562-ABCB6 porphyrin accumulation, 1 h, at 10 µM, stronger effect = lower value
row,SMILES,fluorescence ratio to DMSO
1,Cc1cccc(NC(=O)c2nc(S(=O)(=O)Cc3ccccc3)ncc2Cl)c1,59% (active)
2,O=C(OCC(=O)N1CCCCC1)c1ccc(OC(F)(F)F)cc1,95%
3,O=C(CSc1nnc(-c2cccnc2)n1CCc1ccccc1)NCc1ccccc1,110%
4,O=C(Nn1cnc2ccccc2c1=O)c1ccc([N+](=O)[O-])cc1Cl,98%
5,O=C1CCCC2=C1C(c1cccs1)n1nc(SCc3ccccc3)nc1N2 (stereo unspecified),55% (active)
6,Cc1ccc(CN(C(=O)c2sc3ccccc3c2Cl)C2CCS(=O)(=O)C2)cc1 (stereo unspecified),95%
7,Cc1cccc(C)c1NC(=O)Nc1ccccc1-n1ccnc1,96%
8,CCCCC(O)C1=C[N+](=O)CC=C1 (stereo unspecified),92%
9,Cc1ccn(-c2cccc(-n3ccc(C)n3)n2)n1,104%
10,CCOc1ccc(CCNC(=O)COC(=O)c2ccc(C)c(S(=O)(=O)N3CCOCC3)c2)cc1OCC,101%
11,COc1ccc(CCNS(=O)(=O)c2ccc(F)cc2)cc1OC,62% (active)
12,CCOc1ccc(NC(=O)CCC(=O)NNC(=O)NC2CCCCC2)cc1,98%
13,CN(CC(=O)Nc1ccc(F)cc1)CC(=O)Nc1ccc(Cl)c(S(=O)(=O)N2CCOCC2)c1,100%
14,COc1ccc(-c2cnc(SCCNC(=O)c3ccc4c(c3)OCO4)[nH]2)cc1,98%
15,CCOc1cc(/C=C2/N=C(c3ccc(C(C)(C)C)cc3)OC2=O)cc(Cl)c1OS(C)(=O)=O,102%
16,CCCCN(C(=O)CSCC(=O)Nc1ccc(OC)cc1)c1c(N)n(CCC)c(=O)[nH]c1=O,99%
17,O=C(NC1CCCCC1)c1ccc2c(=O)n(CC3CCCO3)c(=O)[nH]c2c1 (stereo unspecified),97%
18,Cc1cnc(NC(=O)Cn2cnc3c2c(=O)n(C)c(=O)n3C)s1,101%
19,CC(=O)N1CCc2cc(S(=O)(=O)NC3CCCCC3)ccc21,97%
20,O=S(=O)(NCCS(=O)(=O)N1CCN(c2ccccc2)CC1)c1ccc(F)cc1,95%
21,CCC1OC(C2CC2)CC2=C1C(=O)OC(C)(C)O2 (stereo unspecified),97%
